MCF10A rereplic: induces DNA re-replication in MCF 10a normal breast cells | MCF 10A DNA re-replication, Hoechst nuclear intensity, 48 h | Potency, µM (highest dose often 46.1 µM), usual class: activators | 350,000 tested, 2.9% active; note: nearly all actives have a fitted effect of over 50% in size
IL1B secr inh: inflammasome signaling inhibition, IL-1 beta readout | 360,000 tested, 4.7% active | THP-1 LPS/ATP IL-1B secretion, AlphaLISA, 16 h; active compounds read low | AID 743279 | activity change, % at 57.5 µM; in the data active = activity change below about -50%; inconclusive = mostly about -30% to -49%
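Secreted IL-1B measured by AlphaLISA bead assay after 16 h compound exposure of THP-1 cells; compounds (final up to 57.5 uM) added 1 h before LPS (250 ng/mL) and ATP (1.25 mM) stimulation; lower signal means less secretion.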
KB-V1 MDR tox: KB-V1 MDR subline cytotoxicity. KB-V1 MDR cells viability, CellTiter-Glo, 72 h. 400,000 tested, 3.4% active. Potency, µM (doses to about 46.1 µM), usual class: cytotoxic; note: nearly all actives have a fitted effect of over 60% in size
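Potencies derive from concentration-effect curves fitted to normalized luminescence (CellTiter-Glo) of KB-V1 cells treated for 72 h at 37 degrees C in phenol-red-free DMEM containing 10% FBS.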
SW480 rereplic: DNA re-replication induction in SW480 cells; SW480 DNA re-replication, Hoechst DNA content imaging, 48 h; Potency, µM (titrated, usually from 46.1 µM), most hits filed as activators; 340,000 tested, 1.8% active; note: nearly all actives have a fitted effect of over 55% in size
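Per well, 250 cells were exposed to pinned compound for 48 hr. Nuclear DNA was visualised with Hoechst (40 min, 37 C) and total object intensity recorded by fluorescence scanning.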
KB-3-1 cytotox: KB-3-1 parental cell cytotoxicity; KB-3-1 viability, CellTiter-Glo ATP luminescence, 72 h; AID 1347075; Potency, µM (series often up to 46.1 µM), usual class: cytotoxic; 400,000 tested, 1.4% active; note: nearly all actives have a fitted effect of over 60% in size
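Parental KB-3-1 adenocarcinoma cells in phenol-red-free DMEM with 10% FBS were pin-treated with compounds at several concentrations, incubated 72 h at 37 °C, and viability read by CellTiter-Glo luminescence; concentration-effect curves were fitted after normalization.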
Numbers stand for hits; – = inactive; ? = inconclusive; · = no result given; [ ] = another dose, or the depositor's remark. In the library only some 9.9% were active in any assay of this set; here they are far more common. Unless noted, calls come from the whole dose curve; as a rule, active = well fitted curve in the direction sought with a large enough effect; inconclusive = small, poorly fitted or top-dose-only effect, or another doubt; inactive = no such curve, though single readings can be large; an effect the other way counts as inactive or inconclusive.

SMILES | MCF10A rereplic | IL1B secr inh | KB-V1 MDR tox | SW480 rereplic | KB-3-1 cytotox
Clc1ccc2c(c1)C(N1CCNCC1)Cc1ccccc1S2 (stereo not given) | ? | -100 | 21µM | ? | ?
Cc1ccc(C2C(C(=O)c3cc4ccccc4o3)=C(O)C(=O)N2CCN2CCOCC2)cc1 (stereo not given) | 21µM | – | – | – | –
Cc1ccc(-c2noc(CN(C(=O)C(c3ccccc3)c3ccccc3)C(C)C)n2)cc1 | – | ? | 8.2µM | ? | ?
Cc1ccc(/C=C/C(=O)NC(=S)Nc2ccccc2C(=O)NC2CCCCC2)cc1 | ? | – | – | – | –
Cc1cccc(C(=O)NCCc2ccccc2)c1 | – | – | – | – | –
O=C(CCNC(=O)c1ccco1)NCCN1C(=O)S/C(=C\c2ccc(F)cc2)C1=O | – | – | – | – | –
COC(=O)[C@]12CCCCC=C1N(CCc1ccc(OC)c(OC)c1)C(=O)[C@H](CC(=O)NCc1ccc(OC)c(OC)c1)C2 | · | – | – | · | –
Cc1cc(S(=O)(=O)N2CCN(c3ccccc3F)CC2)ccc1-n1cnnn1 | – | -52.7 | 20.6µM | – | ?
Cc1ccc(NS(=O)(=O)c2c(C)nc3sc(C)cn3c2=O)c(C)c1 | · | · | – | · | –
O=C(CC(=O)c1cc(Cl)ccc1O)c1ccccc1 | 20.6µM | – | ? | ? | ?
Cc1cc(=O)oc2cc(OCCc3ccccc3)ccc12 | – | – | – | – | 20.6µM
COc1ccc(/C=C2/NC(=O)CNC2=O)cc1 | – | – | ? | – | –
O=[N+]([O-])c1ccccc1/C=N\N1CCN(c2ccccc2)CC1 | – | – | – | – | –
O=C(COC(=O)CNS(=O)(=O)c1cc(C(F)(F)F)ccc1Cl)NC1CC1 | – | – | – | – | –
C/C(=C\c1ccco1)CN1CCN(Cc2ccc(C)o2)C(CCO)C1 (stereo not given) | – | – | – | – | –
CC(C)(C)NC(=O)C(c1ccccc1)n1c(=O)c(-c2cc3ccccc3[nH]2)nc2ccccc21 (stereo not given) | · | – | 23µM | · | ?
CCOC(=O)C1=CC[C@H]2c3c(c4ccccc4n3C)C(=O)C1N2C | – | – | – | – | –
CCCCN(CC(=O)NCc1ccc(Cl)cc1)S(=O)(=O)c1ccc2c(c1)OCCO2 | ? | – | 12µM | – | –
COc1cc2[nH]c(=S)nc(NC3CCCCCC3)c2cc1OC | – | -139 | – | – | –
CCn1nc(NC(=O)C2CCCO2)c2cc3cccc(C)c3nc21 (stereo not given) | ? | · | – | 18µM | –
c1ccc2c(c1)oc1c(Nc3ccc(CN4CCOCC4)cc3)ncnc12 | 16µM | ? | 18µM | – | ?
O=C(OCCN1C(=O)c2cccc3c(N4CCOCC4)ccc(c23)C1=O)c1ccc(Cl)cc1Cl | ? | – | ? | 5.8µM | ?
CCOc1ccc2nc(NCCNC(=O)CC)c(C#N)cc2c1 | ? | – | ? | ? | –
CN(C)C(CNC(C(=O)Nc1ccc(F)cc1)c1ccccc1)c1ccccc1 (stereo not given) | – | -80.3 | ? | – | –
CCCCN(CC)CCCNC(=S)Nc1ccc2nc(N3CCN(C)CC3)cc(C)c2c1 | – | -54 | – | ? | –
SMILES | MCF10A rereplic | IL1B secr inh | KB-V1 MDR tox | SW480 rereplic | KB-3-1 cytotox
Clc1ccc2c(Cl)cc[n+](CCC3CCCCC3)c2c1 | · | · | – | · | –
COc1ccccc1-c1cn[nH]c1-c1ccc(O)cc1O | – | – | – | – | –
Cc1ccccc1NC(=S)NCCc1ccccc1 | ? | – | 16.4µM | ? | –
O=C(CN1CCCN(Cc2cccc(F)c2)S1(=O)=O)Nc1ccc2c(c1)OCCO2 | · | · | – | · | –
CCOc1cc(C)c(S(=O)(=O)Nc2ccc3cn[nH]c3c2)cc1C | – | -70 | ? | – | 21µM
CC(=O)Oc1ccc(C(=O)Nc2ccc3c(c2)OCCO3)cc1 | ? | ? | ? | – | ?
Cc1c(NC(=O)Nc2ccc(F)cc2F)c(=O)n(-c2ccccc2)n1C | – | – | – | – | –
C=CCNC(=S)NCC1COc2ccccc2O1 (stereo not given) | – | – | – | – | –
O=C(N/N=C\c1ccc([N+](=O)[O-])s1)c1cncc(Br)c1 | 7.3µM | -58 | – | 5.8µM | 5.8µM
Cc1ccc2nc(C)cc(C(=O)N3CCCC(CO)(Cc4ccccc4C)C3)c2c1 (stereo not given) | – | – | – | – | –
COc1ccc2nc(NC(=O)c3ccc(S(=O)(=O)N4CCCC(C)C4)cc3)sc2c1 (stereo not given) | · | · | – | · | –
O=c1[nH]c(NCc2ccco2)nnc1Cc1ccccc1Cl | ? | – | ? | 7.31µM | 5.8µM
CC1c2cc3c(cc2CCN1S(=O)(=O)c1ccccc1)OCCCO3 (stereo not given) | – | – | – | – | –
CCOc1ccc(CNC(=O)CCn2c(=O)oc3ccccc32)cc1 | – | – | 23µM | – | –
NC(=O)C1CCN(Cc2nc3cc(C(F)(F)F)ccc3c(=O)[nH]2)CC1 | ? | – | – | – | –
c1ccc(-c2cn3nc(-c4ccccc4)cnc3n2)cc1 | – | – | – | · | –
COc1cc(/C=C/c2cc[n+](C)c3ccccc23)cc(OC)c1OC | · | · | – | · | ?
CCCCC[C@H](C)N1C[C@H](COCc2ccccc2)Oc2cc(N3CC[C@H](N(C)C)C3)ccc2S1(=O)=O | · | ? | 20.6µM | · | ?
O=c1cc(-c2ccccc2)nc(Cc2c(Cl)cccc2Cl)[nH]1 | – | – | – | – | –
CSc1nc(-c2ccc(F)cc2)cc(=O)[nH]1 | – | – | – | 9.2µM | –
CC1CC(C)CN(CCOCCSc2ccc(Cl)cc2)C1 (stereo not given) | 16µM | ? | – | ? | –
COC(=O)c1ccccc1-c1ccc(C(c2c(C)[nH][nH]c2=O)c2c(C)[nH][nH]c2=O)o1 | 14.1µM | ? | ? | – | ?
CC(C)NC(=O)CSc1nnc(-c2ccc(C(C)(C)C)cc2)n1C | ? | – | 25.9µM | – | –
C=CCN1C(=O)c2cccc3c(N4CCCCC4)ccc(c23)C1=O | 16.4µM | – | – | ? | –
CCCCCCCCN1C(=O)[C@H](CC(=O)NCC2CCCCC2)C[C@@]2(C(=O)OCC)CCCC=C12 | · | -51 | ? | · | ?
SMILES | MCF10A rereplic | IL1B secr inh | KB-V1 MDR tox | SW480 rereplic | KB-3-1 cytotox
CN1CCN(C(=O)CCN2C(=O)/C(=C\c3ccc(Cl)cc3Cl)SC2=S)CC1 | ? | -84.6 | – | ? | –
Cn1c(Cc2ccccc2)nnc1SCC(=O)NCCc1ccccc1 | 0.58µM | – | – | – | –
C[C@H](CO)N1C[C@H](C)[C@@H](CN(C)C(=O)Nc2ccccc2)Oc2ccc(NC(=O)CCC(F)(F)F)cc2C1=O | – | – | – | –[9.22 µM] | –
Cc1c(C(=O)Nc2ccc(-c3nnc4n3CCCCC4)cc2)oc2ccc(Br)cc12 | – | -65 | 8.2µM | – | –
O=C(CCCCn1c(=O)c2ccccc2n(CC(=O)Nc2ccc(F)cc2F)c1=O)NCCc1ccccc1 | · | · | ? | · | –
CC(C)Cn1c(O)c(N=NC(=O)c2cccc(S(=O)(=O)N3CCCCC3)c2)c2ccccc21 | ? | ? | 2.1µM | ? | ?
Cc1cc(C)cc(NC(=O)Nc2ccc3c(c2)N(C)C(=O)CS3)c1 | – | -50.2 | – | ? | ?
COC(=O)C1=CN(c2cc(C)cc(C)c2)C=C(C(=O)OC)C1c1cccc(F)c1 | 3.66µM | ? | ? | ? | –
N#Cc1ccccc1OCC(=O)N1CCN(c2ccccc2)CC1 | · | · | – | · | –
